Screening data (PubChem)
BoNT-F LC inh: BoNT/F light chain protease inhibitors, primary screen, biochemical, flow cytometry, MLPCN library; inhibition, % at 10 µM; 360,000 tested, 0.22% active; Botulinum neurotoxin type F light chain protease (Clostridium botulinum); Multiplex microsphere protease cleavage assay; AID 588497, 2011; in the data active means inhibition above about 35%, passing the limit was not always enough; inconclusive means no clear call, values can overlap the other calls
MazEF act: activators of E. coli MazEF toxin-antitoxin RNase, primary screen, biochemical, fluorescence, uHTS | FAM/BHQ RNA-DNA oligo cleavage fluorescence, 5 h | activation, % at 20 µM | 350,000 tested, 0.32% active | AID 504720, 2011; in the data active means activation above about 50%
Target sequence (P0AE70 whole entry, looked up): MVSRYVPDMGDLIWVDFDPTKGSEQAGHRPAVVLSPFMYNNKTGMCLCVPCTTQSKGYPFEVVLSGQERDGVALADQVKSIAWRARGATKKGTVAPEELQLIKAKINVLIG
SSB-PriA inh: inhibitors of Klebsiella pneumoniae PriA binding to SSB C-terminal tail, primary screen, biochemical, AlphaScreen; PriA–SSB C-terminal tail interaction (Klebsiella pneumoniae); AlphaScreen SSBct-PriA binding, biotinylated peptide; inhibition, % at 33 µM; 430,000 tested, 0.6% active; AID 1272365, 2023; in the data active means inhibition mostly above about 37%, no sharp cut-off; inactive means mostly below about 20%
BoNT A protease: BoNT/A light chain protease inhibitors, primary screen, biochemical, flow cytometry, MLPCN library; AID 588499, 2011; multiplex microsphere protease substrate cleavage; 360,000 tested, 0.17% active; Botulinum neurotoxin type A light chain protease (Clostridium botulinum A str. ATCC 3502); inhibition, % at 10 µM
Anthrax LF prot: Bacillus anthracis LF protease inhibitors, primary screen, biochemical, multiplex microsphere, MLPCN library | inhibition, % at 10 µM | multiplex microsphere protease cleavage assay | 360,000 tested, 0.12% active
Autofluor counter: flagged as autofluorescent in microsphere protease counterscreen | compound autofluorescence counterscreen, microsphere flow cytometry; active compounds read high | fluorescence intensity (concentration not given with the values) | 360,000 tested, 3.1% active; in the data active means fluorescence intensity above about 16000; inconclusive means no clear call, values can overlap the other calls
Large screens that a line does not name were inactive. In the library only some 3.3% were active in any assay of this set; here they are far more common. Unless noted, no stated cut-off is given here; in the data, active means inhibition above about 30%; inconclusive means no clear call, values can overlap the other calls; inactive means below that.

CCOC(=O)N1CCN(c2cc(=O)n(-c3ccccc3Cl)c(=O)[nH]2)CC1	SSB-PriA inh 104
Cc1ccc(-c2cc(C(F)(F)F)n3ncc(C(=O)NCc4ccco4)c3n2)cc1	none
CCCN(CCC)S(=O)(=O)c1ccc(C(=O)Nc2ccc3sc(SC)nc3c2)cc1	none (no result: BoNT-F LC inh, MazEF act, BoNT A protease, Anthrax LF prot, Autofluor counter)
COc1ccc(S(=O)(=O)Nc2nc(C)c(C(=O)NCCCc3ccccc3)s2)cc1	none (no result: BoNT-F LC inh, MazEF act, BoNT A protease, Anthrax LF prot, Autofluor counter)
COc1ccc(C(=O)NC(N)=Nc2nc3ccccc3o2)cc1	none (no result: BoNT-F LC inh, MazEF act, BoNT A protease, Anthrax LF prot, Autofluor counter)
O=[N+]([O-])c1ccc(C(=Nc2cccc3ccccc23)N2CCOCC2)cc1	SSB-PriA inh 48.5, Autofluor counter 17545
N#Cc1cc(Cl)c(N2CCOCC2)cc1C#N	none
Cc1ccc(S(=O)(=O)/N=C(\N)Nc2nc(C)c3cc(C)ccc3n2)cc1	Autofluor counter 21184 (no result: SSB-PriA inh)
Cc1ccccc1[C@@H]1CCN(S(=O)(=O)c2ccc(F)cc2C)CCS1	none (no result: BoNT-F LC inh, MazEF act, BoNT A protease, Anthrax LF prot, Autofluor counter)
COc1ccc(/C(O)=C/Sc2nnc(Cc3ccccc3)o2)cc1	Autofluor counter 24165
CCSc1ccccc1C(=O)Nc1cccnc1	BoNT A protease inconclusive, Autofluor counter 23629
COC(=O)c1ccccc1-c1ccc(/C=C/c2cc(C(=O)O)c3ccccc3n2)o1	none (no result: BoNT-F LC inh, MazEF act, BoNT A protease, Anthrax LF prot, Autofluor counter)
CS(=O)(=O)c1ccc(Nc2nc(CC(=O)NCc3ccc(F)cc3)cs2)cc1	none (no result: BoNT-F LC inh, MazEF act, BoNT A protease, Anthrax LF prot, Autofluor counter)
CC(NC(=O)c1ccc(Cl)s1)C1CCCO1 (centres undefined)	Autofluor counter 24646
Cc1cc2nc[nH]c2cc1C	none (no result: BoNT-F LC inh, MazEF act, BoNT A protease, Anthrax LF prot, Autofluor counter)
COc1cc(OC)c2c(-c3ccccc3)cc(=O)oc2c1C(CCN1CCOCC1)c1ccc(N(C)C)cc1 (centres undefined)	SSB-PriA inh 39
CC(=O)Nc1ccc(C(C)=O)c(O)c1	none (no result: BoNT-F LC inh, MazEF act, BoNT A protease, Anthrax LF prot, Autofluor counter)
c1ccc(-c2nnc(CSc3nnc(-c4cccs4)o3)o2)cc1	Autofluor counter 22467
Brc1ccc2c(c1)C(c1ccccc1)=Nc1ccc(Br)cc1C(c1ccccc1)=N2	none (no result: BoNT-F LC inh, MazEF act, BoNT A protease, Anthrax LF prot, Autofluor counter)
CCCN(CCO)Cc1ccc(Cl)c(Cl)c1	none
CCOC(=O)CN(Cc1ccccc1)S(=O)(=O)c1ccc(NC(C)=O)cc1	Autofluor counter 21423
COc1ccc(S(=O)(=O)CCC(=O)Nc2nc3c(Cl)cccc3s2)cc1	none (no result: BoNT-F LC inh, MazEF act, BoNT A protease, Anthrax LF prot, Autofluor counter)
CCn1c(SCC(=O)c2ccc(OC)cc2)nnc1C1CC1	none
CC(=O)c1ccc(NC(=O)Cn2c3ccccc3c3ncn(Cc4ccccc4)c(=O)c32)cc1	none (no result: BoNT-F LC inh, MazEF act, BoNT A protease, Anthrax LF prot, Autofluor counter)
CCOC(=O)CC(=O)CSc1nc2ccccc2c(=O)n1-c1ccc(C(=O)NCCOC)cc1	Autofluor counter 16847
CC(=O)NC(C)C12CC3CC(CC(CC(=O)O)(C3)C1)C2 (centres undefined)	none
CC(C)CCn1c(CN2CCCCCC2)nc2ccccc21	none (no result: BoNT-F LC inh, MazEF act, BoNT A protease, Anthrax LF prot, Autofluor counter)
CN(C)C(=O)CSc1nnc(C23CC4CC(CC(C4)C2)C3)o1	BoNT A protease inconclusive, Autofluor counter 22684
Cc1cccc(NC(=O)CSc2nnc([C@@H](N)Cc3c[nH]c4ccccc34)o2)c1C	Autofluor counter 23387
Nc1nnc(SCc2ccc(F)cc2)s1	BoNT A protease inconclusive, Autofluor counter 23088
C=CCOc1ccc2nc(NC(=O)OC)[nH]c2c1	Autofluor counter 23127
O=[N+]([O-])c1ccc(N=Nc2c(O)[nH]c3ccc(F)cc23)cc1	none
O=C(CCSc1ccccc1)NCC1(c2ccsc2)CCCC1	none (no result: BoNT-F LC inh, MazEF act, BoNT A protease, Anthrax LF prot, Autofluor counter)
Cc1ccc(S(=O)(=O)N2CCN(c3ccc(-c4cccs4)nn3)CC2)s1	none (no result: BoNT-F LC inh, MazEF act, BoNT A protease, Anthrax LF prot, Autofluor counter)
CCOC(=O)C1CCN(Cc2c(F)cccc2Cl)CC1	Autofluor counter 25112
CCN(CC)C(=O)CC(c1ccccc1)c1ccco1 (centres undefined)	Autofluor counter 24247
CC(Cc1ccco1)NC(=O)CCS(=O)(=O)c1ccccc1 (centres undefined)	none (no result: BoNT-F LC inh, MazEF act, BoNT A protease, Anthrax LF prot, Autofluor counter)
CSc1nc2ccc(S(=O)(=O)N(C)C)cc2s1	BoNT A protease inconclusive, Autofluor counter 20777
CCCCNC(=O)CSc1nc2ccccc2c(=O)n1C1CCCC1	Autofluor counter 19876
O=C1CN(C(=O)COC(=O)c2oc3ccccc3c2COc2ccccc2)c2ccccc2N1	Autofluor counter 22869
O=C(O)CSCC(=O)Nc1ccccc1	Autofluor counter 16554
CC1=C(C(=O)Nc2ccccc2)C(c2cccnc2)n2nc(-c3cccnc3)nc2N1 (centres undefined)	Autofluor counter 22749
Clc1ccccc1/C=N/NC1=Nc2cccc3cccc1c23	MazEF act 231.0 (no result: SSB-PriA inh)
Brc1ccc2c(c1)C(c1ccc(N3CCOCC3)cc1)=NNC(c1cccs1)=N2	Autofluor counter 19294
CCNC(=S)NNC(=O)c1csc(C)c1	none
O=C(CSc1nnnn1-c1ccccc1)N1CCc2ccccc21	none
COc1cc(NC(=O)c2cc3nc(C4CC4)cc(C(F)(F)F)n3n2)c(OC)cc1Cl	Autofluor counter 24788
O=C(O)c1coc(NC(=O)C2CC2)n1	none (no result: BoNT-F LC inh, MazEF act, BoNT A protease, Anthrax LF prot, Autofluor counter)
CCn1c(SCC(=O)N2CCCc3ccccc32)nnc1-c1cccs1	Autofluor counter 16895
CC(C)(C)c1ccc(C(=O)Nn2c(CCC(=O)O)ccc2-c2cccs2)cc1	Autofluor counter 17160
O=C(Oc1ccc(N(Cc2cccs2)C2=NS(=O)(=O)c3ccccc32)cc1)c1ccccc1F	Autofluor counter 22943
Cn1c(-c2ccc3c(c2)OCO3)cnc1NCc1ccccc1	Autofluor counter 22213
O=C(c1ccccc1F)N(Cc1cccs1)C1CCS(=O)(=O)C1 (centres undefined)	none
CCOC(=O)C1=NN(N=O)C2(CC(=O)N(c3cc(C)cc(C)c3)C2=O)C1 (centres undefined)	Autofluor counter 24546
O=C1NC(c2ccco2)Nc2sc3c(c21)CCN(Cc1ccccc1)C3 (centres undefined)	none
O=C(CN1C(=O)c2ccccc2C1=O)NCC1COc2ccccc2O1 (centres undefined)	none
COCCN(Cc1ccoc1)C(=O)Nc1ccccc1C	none (no result: BoNT-F LC inh, MazEF act, BoNT A protease, Anthrax LF prot, Autofluor counter)
Fc1ccc(-c2ccnc3nc(N4CCOCC4)nn23)cc1	Autofluor counter 23704
CSc1ccccc1NS(=O)(=O)c1ccc2c(c1)OCCO2	Autofluor counter 20835
CCC(=NCCCN(CC)CC)c1c(O)n(C2CCCCC2)c(=O)[nH]c1=O	Autofluor counter 25763
Cc1ccc(N2C(=O)NC(=O)/C(=C/c3ccc(OC(=O)c4cccs4)cc3)C2=O)cc1	BoNT A protease inconclusive, Autofluor counter 24767
CCOC(=O)c1nc(Nc2ccc(Nc3ccccc3)cc2)c2ccccc2n1	SSB-PriA inh 47
O=C(O)CCc1ccc(-c2ccccc2)n1NC(=O)c1cccs1	none
